High-throughput results deposited in PubChem BioAssay by National Center for Advancing Translational Sciences (NCATS).
TDP1 cell noCPT = qHTS for Inhibitors of human tyrosyl-DNA phosphodiesterase 1 (TDP1): qHTS in cells in absence of CPT; Potency, µM (titrated, usually from 46.2 µM), for the others: at the top dose activity change, negative = growth inhibition, hits mostly inhibitors; 15% of 420,000 active; DT40 Tdp1-/- hTDP1 cells, no CPT, ATP luminescence, 48 h; note: potency is the fitted concentration of half-maximal effect; nearly all actives have a fitted effect of over 55% in size
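Growth kinetics read by CellTiter-Glo luminescence after ≥48 hr at 37 °C. Cells: DT40 Tdp1-/- stably carrying human TDP1, 400 per well, compound exposure in the absence of CPT (DMSO vehicle).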
12-LOX inh = inhibitors of human 12S-lipoxygenase ALOX12 | P18054 | purified 12hLO, xylenol orange hydroperoxide absorbance | Potency, µM (top dose mostly 108 µM), for inactives: top-dose activity change, negative = inhibition, usual class: inhibitors | 1.1% of 580,000 active | AID 1671190; note: potency is the fitted concentration of half-maximal effect
Target sequence (P18054 whole entry, looked up): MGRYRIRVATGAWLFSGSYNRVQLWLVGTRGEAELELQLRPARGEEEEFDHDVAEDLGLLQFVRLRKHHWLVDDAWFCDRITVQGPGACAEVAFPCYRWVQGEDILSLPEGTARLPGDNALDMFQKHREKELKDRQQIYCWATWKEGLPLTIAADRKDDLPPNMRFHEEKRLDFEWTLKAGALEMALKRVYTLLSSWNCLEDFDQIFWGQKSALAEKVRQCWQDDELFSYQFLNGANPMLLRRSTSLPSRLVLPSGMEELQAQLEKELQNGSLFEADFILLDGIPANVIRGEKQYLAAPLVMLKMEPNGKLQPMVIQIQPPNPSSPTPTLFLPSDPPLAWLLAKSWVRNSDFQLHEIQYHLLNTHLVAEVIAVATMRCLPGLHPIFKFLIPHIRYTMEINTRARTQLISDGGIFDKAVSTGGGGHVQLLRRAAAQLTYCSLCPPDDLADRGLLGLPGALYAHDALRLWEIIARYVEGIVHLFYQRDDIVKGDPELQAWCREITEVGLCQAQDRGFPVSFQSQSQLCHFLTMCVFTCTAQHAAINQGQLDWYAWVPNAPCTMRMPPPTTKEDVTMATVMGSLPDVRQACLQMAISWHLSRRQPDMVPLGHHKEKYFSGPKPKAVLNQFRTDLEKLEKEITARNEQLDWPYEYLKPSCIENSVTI
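Hydroperoxide product was detected by ferrous iron/xylenol orange as the 573 to 405 nm absorbance ratio. Arachidonic acid at 40 uM (final) was turned over for 30 min at room temperature by 150 nM human 12hLO, pH 7.0 Hepes buffer, after 15 min compound preincubation.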
HT1080-NT tox = kills 2HG-producing HT-1080-NT fibrosarcoma cells. HT-1080-NT fibrosarcoma viability, CellTiter-Glo ATP luminescence, 48 h. Potency, µM (titrated, usually from 46.1 µM), inactives show at the highest dose activity, negative = less viability, hits mostly cytotoxic. 1.6% of 360,000 active. AID 686970;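 note: NT is the 2HG producing partner of a matched IDH1 knockdown line; potency is the fitted concentration of half-maximal effect; 0% = DMSO-treated cells and -100% = media-only wells without cells; nearly all actives have a fitted effect of over 55% in size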
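A 48-hour cytotoxicity screen used HT-1080-NT cells plated 2 hours before compound delivery. ATP-based CellTiter-Glo luminescence measured viability, normalized to DMSO and no-cell controls.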
TDP1 cell CPT = growth inhibition of DT40 Tdp1-/-;hTDP1 cells with camptothecin (screen for TDP1 inhibitors); chicken DT40 Tdp1-/-;hTDP1 cells + 20 nM CPT, ATP luminescence, 48 h; Potency, µM (series often up to 46.2 µM), for inactives: at the highest dose activity change, negative = growth inhibition, hits mostly inhibitors; 12% of 420,000 active; note: potency is the fitted concentration of half-maximal effect; nearly all actives have a fitted effect of over 55% in size
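Chicken DT40 Tdp1-/- cells stably complemented with human TDP1 were seeded at 400 cells/well in medium containing 20 nM camptothecin, exposed to pin-transferred compounds, and grown at 37 °C for at least 48 hr. Viability was read as ATP luminescence.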
HT1080 IDH1KD tx = HT-1080 IDH1 knockdown cell toxicity (counter line). HT-1080 IDH1 knockdown viability, ATP luminescence, 48 h. Potency, µM (doses to about 46.1 µM), without a hit: at the top dose activity, negative = toxicity, usual class: cytotoxic. 2% of 360,000 active;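 note: potency is the fitted concentration of half-maximal effect; 0% = DMSO wells and -100% = cell-free medium wells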
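HT-1080-IDH1KD cells (IDH1 knocked down), 750/well in RPMI with 5% FBS, treated with compound 48 h at 37 degrees C. Viability by CellTiter-Glo luminescence, normalised to DMSO and no-cell wells; concentration-response curves classed.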
IL-1B inflam inh = inhibitors of inflammasome signaling (IL-1 beta secretion). activity change, % at 57.5 µM. 4.7% of 360,000 active. THP-1 LPS/ATP IL-1B secretion, AlphaLISA, 16 h; stronger effect = lower value; in the data active = activity change below about -50%; inconclusive = mostly about -30% to -49%
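THP-1 cells pretreated 1 hr with compounds (up to 57.5 uM final), then stimulated with LPS (250 ng/mL final) plus ATP (1.25 mM final); secreted IL-1B measured by AlphaLISA after 16 hr, decreased signal indicating inhibition.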
* marks the source's active call; other numbers are inactive results; u = inconclusive; x = no result given; [ ] = remark or other dose. The sample as a whole holds a higher share of hits than the screen did. Unless noted, calls come from the whole dose curve; as a rule, active = well fitted curve in the direction sought with a large enough effect; inconclusive = small, poorly fitted or top-dose-only effect, or another doubt; inactive = no such curve, though single readings can be large; an effect the other way counts as inactive or inconclusive. Unless noted, % is set by controls: 0 for no effect and ±100 for the full control effect.

SMILES	TDP1 cell noCPT	12-LOX inh	HT1080-NT tox	TDP1 cell CPT	HT1080 IDH1KD tx	IL-1B inflam inh
CCOc1cc(/C=C(\C#N)c2nc3ccccc3[nH]2)ccc1OC(C)C(=O)O (configuration not stated)	-7%	-29%	13%	6%	7%	10
Cc1ccn2c(=O)cc(COc3ccccc3NC(=O)Nc3ccccc3F)nc2c1	x	-36%	x	x	x	x
O=C(N/N=C1\CCSc2ccc(F)cc21)c1cccnc1	-19%	3%	6%	-10%	8%	-23
CCOc1ccc(NC(=O)c2sc3nc4c(c(-c5ccc(OC)cc5)c3c2N)C(=O)CC(C)(C)C4)cc1	u	-26%	x	u	x	x
CCC[N+](CC#CCO)(CC#Cc1ccccc1)CCC	-3%	-2%	15%	1%	15%	-3
CCc1ccc(N(C(=O)CCC(=O)Nc2cc(C)on2)C(C(=O)NC(C)(C)C)c2ccc(OC)cc2)cc1 (configuration not stated)	21µM*	-17%	-20%	u	-23%	17
COc1ccc(CONS(=O)(=O)c2ccc(NC(C)=O)cc2)cc1Cl	u	-18%	-12%	21µM*	-26%	9
O=C(NCc1ccc(F)cc1)c1cccc2c1C(=O)c1ccc(Cl)cc1S2(=O)=O	x	-15%	x	x	x	x
CS/C(=N/S(=O)(=O)c1ccc(C)cc1)c1ccccc1	-3%	-43%	0%	17%	-9%	-55*
COc1ccccc1-c1ccc2ncnc(N3CCOCC3)c2c1	21µM*	-10%	x	18µM*	x	x
OCC(CO)(CO)N=Cc1c(O)ccc2ccccc12	u	-29%	u	u	u	22
COc1ccc(Cn2c(C3CCN(C(=O)c4ccccc4OC)CC3)n[nH]c2=O)cc1	x	-8%	x	x	x	x
CCCC(=O)N1Cc2ccccc2CC2(CCN(Cc3ccc(O)cc3)C2)C1 (configuration not stated)	x	2%[6.33 µM]	x	x	x	x
Cc1cc(C)cc(CC(Cc2nc3ccccc3[nH]2)c2nc3ccccc3[nH]2)c1 (configuration not stated)	26µM*	0%	18µM*	u	u	-69*
CCS(=O)(=O)Nc1ccc2[nH]c(O)c(C(=Nc3ccc(CN4CCCCC4)cc3)c3ccccc3)c2c1	x	-30%[57.4 µM]	x	x	x	x
COc1cc(/C=N/NC(=O)COc2cc(C)cc(C)c2)ccc1OS(=O)(=O)c1ccc(C)cc1	6.5µM*	-1%	-1%	16µM*	-11%	3
NS(=O)(=O)c1ccc(NC(=S)Nc2ccc(C(=O)N3CCCCC3)cc2)cc1	-29%	u	2%	-6%	8%	26
O=C(CCc1ncc(-c2ccccc2)o1)NCc1ccc(F)cc1	x	4%	x	x	x	x
O=C(O)CSc1ncnc2sc3c(c12)CCCC3	-24%	-16%	16%	-2%	4%	21
CC(=O)N1CCN(CCS(=O)(=O)c2ccc(Br)cc2)CC1	-2%	u	1%	-10%	3%	-53*
COc1ccc(COC(=O)C2=C(C)NC(=O)NC2c2ccccc2OC(C)C)cc1 (configuration not stated)	18µM*	u	-21%	-29%	-20%	-10
COc1cc(/C=C2\SC(=S)N(Nc3ncc(C(F)(F)F)cc3Cl)C2=O)ccc1O	u	x	5%	21µM*	-11%	u
NC(=O)Cc1csc(NC(=O)CCc2ncc(-c3ccc(Cl)cc3)o2)n1	x	-9%	x	x	x	x
COc1cc(NC(=O)CN(c2ccc(C)cc2)S(=O)(=O)c2c(C)noc2C)cc(OC)c1	7.3µM*	-7%	-14%	18µM*	-23%	u
CCOC(=O)c1c(CS(=O)(=O)c2ccccc2)n(C)c2cc(Br)c(O)cc12	u	6%	4%	u	5%	11
SMILES	TDP1 cell noCPT	12-LOX inh	HT1080-NT tox	TDP1 cell CPT	HT1080 IDH1KD tx	IL-1B inflam inh
Cc1ccc2cc(C(=O)N3CCC(N4CCCCC4)CC3)[nH]c2c1	x	-6%	x	x	x	x
Cc1cccn2c(=O)cc(CSc3ccccc3NC(=O)c3ccccc3Cl)nc12	x	8%	x	x	x	x
COc1ccc(Cl)cc1CN(C)C(=O)c1cc(OC)c(C)c(OC)c1	x	-33%	x	x	x	x
CC(Sc1ccccc1F)C(N)=O (configuration not stated)	x	-29%	x	x	x	x
COc1ccc(C(=O)NC2CCN(C(=O)c3cc4c(=O)[nH]c(C)cn4n3)CC2)c(C)c1	x	14%	x	x	x	x
O=C1Cc2c([nH]c3ccc(Br)cc23)-c2ccccc2N1	u	u	-24%	u	u	-97*
O=C(OCn1ncc(Cl)c(Cl)c1=O)c1cccc(C(F)(F)F)c1	3.3µM*	x	u	u	21µM*	-101*
CCOc1ccc(CCNC(=O)c2cccc(S(=O)(=O)N3CCCCC3)c2)cc1OCC	7.3µM*	12%	-11%	13µM*	-28%	-30
COc1ccc(C(=O)N[C@H]2C[C@H]3C(=O)NC[C@@H](CCC(=O)NCc4cccnc4)N3C2)cc1	x	6%	x	x	x	x
CC(N)c1cccc(S(N)(=O)=O)c1 (configuration not stated)	x	-27%	x	x	x	x
CCOC(=O)c1cnc(Nc2ccc(F)cc2F)c2ccccc12	x	-1%	x	x	x	x
O=C(NCc1ccc(OC(F)(F)F)cc1)c1cccc2c1C(=O)c1ccc(N3CCCC3)cc1S2(=O)=O	18µM*	-7%	u	-25%	-1%	20
O/N=C/c1cn(Cc2ccccc2)c2ccccc12	x	-1%	x	x	x	x
CC(C)(C)c1ccc(-c2ccc3c(c2)S(=O)(=O)c2ccccc2C3=O)cc1	23µM*	-10%	2%	u	-1%	16
CN(C)C(CNS(=O)(=O)c1ccccc1)c1ccsc1 (configuration not stated)	x	-2%	x	x	x	x
Cc1ccc(S(=O)(=O)/N=C2/NC(=O)/C(=C\c3ccccc3)S2)cc1	u	40µM*	6%	u	-14%	-20
CCOc1cc(/C=N/NC(=O)CN(CCc2ccccc2)S(=O)(=O)c2ccc(NC(C)=O)cc2)ccc1O	18µM*	-2%	u	u	-18%	u
O=C(CSc1nc2ccc(Cl)cc2[nH]1)NC1CCCc2ccccc21 (configuration not stated)	21µM*	-24%	-21%	u	u	u
O=C(NCCN1CCOCC1)c1cc(-c2ccco2)on1	15µM*	26%	4%	15µM*	10%	3
